According to the supplement of paper PMC3334620:
The full ranking holds about 33,000 sequences; the median of “E-score (-0.5 to 0.5)” is about -0.056, and the highest 2% start at about 0.38. The entries come from a sample that favours the highest values as a whole.

The sequences below were run against Stb4 (UniProt P50104) (assay: PBM E-score (8-mer binding enrichment) (E-score (-0.5 to 0.5)); higher = stronger / more preferred TF binding). Conditions: protein concentration: 200 nM; construct: GST-DNA-binding domain.
Sequence of UniProt P50104 (P50104 whole entry, the tested form may be a part): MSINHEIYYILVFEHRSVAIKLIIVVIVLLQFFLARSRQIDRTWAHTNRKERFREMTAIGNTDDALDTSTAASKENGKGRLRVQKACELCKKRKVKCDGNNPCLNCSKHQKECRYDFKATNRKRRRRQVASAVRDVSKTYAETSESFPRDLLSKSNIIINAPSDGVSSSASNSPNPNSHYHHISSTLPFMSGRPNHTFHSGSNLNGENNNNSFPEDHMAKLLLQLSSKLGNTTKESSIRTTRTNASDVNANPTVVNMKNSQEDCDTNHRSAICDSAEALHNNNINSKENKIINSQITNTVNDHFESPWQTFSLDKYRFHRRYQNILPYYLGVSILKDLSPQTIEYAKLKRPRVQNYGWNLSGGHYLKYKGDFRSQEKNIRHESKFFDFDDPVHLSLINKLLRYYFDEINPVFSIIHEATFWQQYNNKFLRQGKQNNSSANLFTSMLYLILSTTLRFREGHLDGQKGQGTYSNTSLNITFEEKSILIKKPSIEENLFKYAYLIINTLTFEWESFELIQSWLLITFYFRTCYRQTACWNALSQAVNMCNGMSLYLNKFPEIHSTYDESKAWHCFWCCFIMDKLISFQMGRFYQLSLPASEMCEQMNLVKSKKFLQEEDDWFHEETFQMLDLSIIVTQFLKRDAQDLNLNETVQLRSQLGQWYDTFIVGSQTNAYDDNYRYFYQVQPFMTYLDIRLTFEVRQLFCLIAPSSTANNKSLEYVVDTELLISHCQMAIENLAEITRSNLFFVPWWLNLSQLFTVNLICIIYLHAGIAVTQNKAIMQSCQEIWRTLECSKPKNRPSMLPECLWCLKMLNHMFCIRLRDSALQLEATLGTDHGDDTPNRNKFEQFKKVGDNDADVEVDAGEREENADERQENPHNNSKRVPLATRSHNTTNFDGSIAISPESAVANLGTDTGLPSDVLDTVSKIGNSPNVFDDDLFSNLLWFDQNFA
Procedure, shortened: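 Full-length yeast transcription factors or their DNA-binding domains, GST-tagged and expressed with PURExpress, were applied at about 100-200 nM to universal all-10-mer Agilent arrays. These arrays had been made double-stranded by primer extension on fresh or once-stripped slides. Detection used fluorescent anti-GST, normalisation used masliner, and E-scores for ungapped eight-base words pooled with reverse complements came from the Universal PBM Analysis Suite.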

Sequence | PBM E-score
CCGGATAC | 0.409
TACACTGA | -0.0306
ATCCTGCG | -0.117
CAAGTTTA | -0.136
AGTTCCTA | 0.00074
AAGCCGAA | 0.407
GCGAGCAC | -0.135
ACAGCATC | -0.102
ACGTTCCA | -0.0774
GTGCGGAA | 0.289
ATGCGAGC | -0.123
CACCGAAC | 0.224
AGAAAGGG | -0.138
TCTTCCAA | -0.0347
ACCTAAAG | -0.0577
TACGGAAA | 0.322
CCGAACAG | 0.4
ATAATCAT | -0.0964
TGGGTAAA | -0.0511
AAGTCGGG | 0.306
ATAGCTTA | -0.106
ATCGGGAA | 0.412

Sequence | PBM E-score
GAACCACC | 0.218
GTACTGAC | -0.0527
GATAAGCA | 0.136
AAAAGGAG | -0.0435
CACGGATA | 0.385
ACTCCGTA | 0.0548
CATTCGCC | -0.0759
TTCTACAA | -0.129
CATCAGGC | -0.149
CTTCCGCA | 0.331
ACCCGAGT | 0.423
CCGGCACG | 0.293
ACGAATTC | -0.192
CCGAGCGA | 0.403
CATCTCGG | 0.458
CCGAGGGA | 0.386
GAACGTCA | -0.175
ACCCCGAC | 0.248
GGAACCGA | 0.343
GCGAGCGA | -0.0989
ACGAGGGC | -0.0578
TGTCGGAA | 0.416

Sequence | PBM E-score
TCCTAGGA | -0.093
AACTTGGC | -0.109
AATATTCC | 0.347
CCTCCCCA | -0.0256
GCAAGTAA | -0.0627
GACCCTGC | 0.1
ACCATAGC | -0.123
TTACCGAA | 0.424
GTAAGACA | -0.166
CACGAGAG | -0.136
AGAATGGC | -0.0824
AAATCTCA | -0.0445
CAGAGCCG | 0.237
CTGGCTGC | -0.108
CCTCGGGC | 0.288
AACCGGGG | 0.164
CTGGGATC | -0.0424
AGATTCCT | -0.216
ACGGATCT | 0.28
GGTCCCTA | -0.115
AGGGAATA | 0.0561
AGCCAAGA | -0.22

Sequence | PBM E-score
AATGCCGG | 0.313
CCTCTCCA | -0.309
CCGTCGGA | 0.397
CACGCCAG | -0.0642
ACTCTAGG | -0.212
CCCTTTTA | -0.172
AGGATCCG | 0.395
CCGAGTAC | 0.383
ACATCACC | 0.0212
AATACCCT | 0.0669
GTACCCTA | -0.206
ACTCCGAC | 0.32
GCTTCGGA | 0.439
GGTTCCGA | 0.468
CACGAAGA | -0.255
CTCAGTGC | -0.109
GCCGAAAA | 0.438
CCGGGGAC | 0.157
ATAGCCTC | -0.00394
CAATTTGA | -0.046
CCGAACTA | 0.395
AAACCATA | -0.0199
